Measured values taken from PubChem BioAssay (Tox21).
Inconclusive results are not listed. The source made the active and inactive calls. Unless noted, the call rests on the fitted dose curve.

Experiments:
[1] = qHTS assay to identify small molecule agonists of the vitamin D receptor (VDR) signaling pathway - cell viability counter screen (AID 743224; active means well fitted curve in the direction sought with a large enough effect in the repeat runs; an effect the other way counts as inactive or inconclusive; further: on the % scale 0 is the no-effect control and ±100 the full control effect; nearly all actives have a fitted effect of over 50% in size); details: VDR-bla HEK293T viability, CellTiter-Glo luminescence, 16 h; series mostly up to 62.6 µM
In short: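 Viability is measured in the same wells as the VDR-bla reporter assay: after 16 h compound treatment and 2 h substrate loading, CellTiter-Glo is added and luminescence read 30 min later.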

[2] = qHTS assay to identify small molecule antagonists of the vitamin D receptor (VDR) signaling pathway - cell viability counter screen (AID 743225; active means well fitted curve in the direction sought with a large enough effect in the repeat runs; an effect the other way counts as inactive or inconclusive; further: on the % scale 0 is the no-effect control and ±100 the full control effect; nearly all actives have a fitted effect of over 50% in size); details: VDR-bla HEK293T viability, CellTiter-Glo luminescence, 16 h; series mostly up to 61 µM
In short: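 Cytotoxicity toward the VDR-bla HEK 293T line was scored by ATP-based CellTiter-Glo luminescence, read in the wells already used for the beta-lactamase readout after 16 h compound treatment under 3 nM 1-alpha,25-dihydroxyvitamin D3 stimulation.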

[3] = qHTS assay to identify small molecule agonists of the NFkB signaling pathway (AID 1159509; active means well fitted curve in the direction sought with a large enough effect in the signal ratio in the repeat runs, not every such curve was filed as active; the % refers to the signal ratio; further: on the % scale 0 is the no-effect control and ±100 the full control effect); details: NFkB-bla ME-180 cells, beta-lactamase FRET ratio, 5 h; series mostly up to 61 µM
In short: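 NFkB-bla ME-180 cells carry a beta-lactamase reporter under an NF-kB response element. They were plated overnight, then exposed to compounds for 5 h at 37 C. Read-out is LiveBLAzer FRET after 1.5 hr at room temperature (405 nm excitation; 460/530 nm emission).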

[4] = qHTS assay to identify small molecule agonists of the NFkB signaling pathway - cell viability counter screen (AID 1159515); details: NFkB-bla ME-180 viability, CellTiter-Glo luminescence, 5 h; series mostly up to 61 µM; further: on the % scale 0 is the no-effect control and ±100 the full control effect; nearly all actives have a fitted effect of over 55% in size
In short: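 Multiplexed viability readout: after the 5 hr compound exposure and 1.5 hr FRET substrate step, CellTiter-Glo reagent went into the same NFkB-bla ME-180 wells; ATP luminescence was measured after 30 min at room temperature.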

[5] = qHTS assay to identify small molecule agonists of the endoplasmic reticulum stress response signaling pathway (AID 1159516; active means well fitted activation curve with a large enough effect in the signal ratio in the repeat runs, not every such curve was filed as active; the % refers to the signal ratio; further: on the % scale 0 is the no-effect control and ±100 the full control effect); details: ESRE-bla HeLa, ER stress beta-lactamase reporter, 5 h; series mostly up to 61 µM
In short: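 Tox21 10K library screened in quantitative HTS format on ESRE-bla HeLa cells, a beta-lactamase reporter under ER stress response element control; 5 hr treatment, FRET read.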

[6] = qHTS assay to identify small molecule agonists of the endoplasmic reticulum stress response signaling pathway - cell viability counter screen (AID 1159517); details: ESRE-bla HeLa viability, CellTiter-Glo luminescence, 5 h; series mostly up to 61 µM; further: on the % scale 0 is the no-effect control and ±100 the full control effect; nearly all actives have a fitted effect of over 50% in size
In short: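 CellTiter-Glo was added to wells already read for beta-lactamase FRET, and luminescence was recorded 30 min later. Cells: ESRE-bla HeLa, 1,500 per well, compound exposure 5 hr at 37 C.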

[7] = qHTS assay to identify small molecule antagonists of the retinoid-related orphan receptor gamma (ROR-gamma) signaling pathway - cell viability counter screen (AID 1159520; active means well fitted curve in the direction sought with a large enough effect in the repeat runs; an effect the other way counts as inactive or inconclusive; further: on the % scale 0 is the no-effect control and ±100 the full control effect; nearly all actives have a fitted effect of over 50% in size); details: Tet-on RORgamma CHO cells viability, ATP luminescence, 16 h; series mostly up to 92.4 µM
In short: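 Tet-on ROR gamma CHO cells (1,000/well) were plated 4 hr, given compounds in DMSO for 2 hr at 37 C, then induced with 1 uM final doxycycline for 16 hr. Viability was read as ATP by CellTiter-Glo luminescence after 30 min.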

[8] = qHTS assay to identify small molecule agonists of the AP-1 signaling pathway - cell viability counter screen (AID 1159525); details: ME-180 AP-1-bla cells viability, ATP luminescence, 5 h; series mostly up to 76.8 µM; further: nearly all actives have a fitted effect of over 55% in size
In short: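 ME-180 AP-1-bla, 2500 cells/well, Opti-MEM + 0.5% dialyzed FBS; overnight 37 °C; cpd 15-pt titration, 5 h 37 °C; CellTiter-Glo 30 min RT; luminescence read; normalised to TOAB and DMSO controls.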

[9] = qHTS assay to identify small molecule agonists of the AP-1 signaling pathway (AID 1159526); details: ME-180 (cervical carcinoma) AP-1-bla reporter, beta-lactamase FRET ratio, 5 h; series mostly up to 76.8 µM; further: on the % scale 0 is the no-effect control and ±100 the full control effect
[10] = target: Nuclear receptor ROR-gamma (Homo sapiens) (UniProt P51449); test: qHTS assay to identify small molecule antagonists of the retinoid-related orphan receptor gamma (ROR-gamma) signaling pathway (AID 1159521; active means well fitted curve in the direction sought with a large enough effect in the repeat runs; an effect the other way counts as inactive or inconclusive); details: Tet-on RORgamma CHO cells, RORE-luciferase, 16 h; series mostly up to 92.4 µM
In short: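 Readout: ONE-Glo luciferase luminescence, 30 min at room temperature. System: Tet-on RORγ CHO, RORE-LUC. Sequence: compound 2 h, doxycycline 1 uM final, 16 h at 37 C.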

C=COCCOCCOCCOC=C
inactive: Potency [1] | outcome [2] | outcome [3] | outcome [4] | outcome [5] | Potency [6] | outcome [7] | outcome [8] | outcome [9]

COc1ccc(OC)c(Cl)c1
inactive: Potency [1] | outcome [2] | outcome [3] | outcome [4] | outcome [5] | Potency [6] | outcome [7] | outcome [10] | outcome [9]

N[C@@H](COP(=O)(O)O)C(=O)O
inactive: Potency [1] | outcome [2] | outcome [3] | outcome [4] | outcome [5] | Potency [6] | activity, negative = cytotoxicity [7] -0.691% [at 19 µM] | viability change, negative = cytotoxic [8] 11.4% [at 15.8 µM] | activation [9] -0.856% [at 15.8 µM]

CC(C)NCC(O)COc1ccc(COCCOC(C)C)cc1 (stereo not given)
inactive: Potency [1] | outcome [2] | outcome [3] | outcome [4] | outcome [5] | Potency [6] | outcome [7] | outcome [10] | outcome [9]

NCCS
inactive: Potency [1] | outcome [3] | outcome [4] | outcome [5] | Potency [6] | outcome [7] | outcome [8] | outcome [9]

CN(CCOc1ccc(NS(C)(=O)=O)cc1)CCc1ccc(NS(C)(=O)=O)cc1
inactive: outcome [3] | outcome [4] | outcome [5] | Potency [6] | outcome [7] | outcome [10] | outcome [9]

CC[C@H](C)C(=O)O[C@H]1C[C@H](O)C=C2C=C[C@H](C)[C@H](CC[C@@H](O)C[C@@H](O)CC(=O)O)[C@H]21
inactive: outcome [2] | outcome [3] | outcome [4] | outcome [5] | Potency [6] | outcome [7] | outcome [10] | outcome [8] | outcome [9]

COC(=O)c1ccccc1C(=O)c1ccc(OCCN2CCCCC2)cc1
inactive: Potency [1] | outcome [2] | outcome [3] | outcome [4] | outcome [5] | Potency [6] | outcome [7] | outcome [8] | outcome [9]

CC(=C(CCOC(=O)C(C)C)SSC(CCOC(=O)C(C)C)=C(C)N(C=O)Cc1cnc(C)nc1N)N(C=O)Cc1cnc(C)nc1N
inactive: outcome [2] | outcome [3] | outcome [4] | outcome [5] | Potency [6] | outcome [7] | outcome [10] | outcome [8] | outcome [9]

C=Cc1ccccn1
inactive: Potency [1] | outcome [2] | outcome [3] | outcome [4] | outcome [5] | Potency [6] | outcome [7] | outcome [10] | outcome [9]

CCCC/C=C/C=C\C=O
inactive: Potency [1] | outcome [3] | outcome [4] | outcome [5] | Potency [6] | outcome [7] | outcome [10] | outcome [9]

COc1nccnc1NS(=O)(=O)c1ccc(N)cc1
inactive: outcome [2] | outcome [3] | outcome [4] | outcome [5] | Potency [6] | outcome [7] | outcome [10] | outcome [8] | outcome [9]

COc1cc(N)ccc1C
inactive: outcome [2] | outcome [3] | outcome [4] | outcome [5] | Potency [6] | outcome [7] | outcome [8] | outcome [9]

Cc1cccc(C)c1OCC(C)N (stereo not given)
inactive: Potency [1] | outcome [2] | outcome [3] | outcome [4] | outcome [5] | Potency [6] | outcome [10] | outcome [8] | outcome [9]

O=C(OCC1(COC(=O)c2cccnc2)CCCC(COC(=O)c2cccnc2)(COC(=O)c2cccnc2)C1O)c1cccnc1
inactive: Potency [1] | outcome [2] | outcome [3] | outcome [4] | outcome [5] | Potency [6] | outcome [10] | outcome [8] | outcome [9]

CCOC(=O)c1ccc(OC(=O)CCCCCN=C(N)N)cc1
inactive: Potency [1] | outcome [2] | outcome [3] | outcome [4] | outcome [5] | Potency [6] | outcome [10] | outcome [9]

COCCOC(=O)C1=C(C)NC(C)=C(C(=O)OC(C)C)C1c1cccc([N+](=O)[O-])c1 (stereo not given)
inactive: Potency [1] | outcome [2] | outcome [3] | outcome [4] | outcome [5] | Potency [6] | outcome [10] | outcome [8] | outcome [9]

CC(C)C(=O)OCCc1ccccc1
inactive: Potency [1] | outcome [2] | outcome [3] | outcome [4] | outcome [5] | Potency [6] | outcome [10] | outcome [8] | outcome [9]

Cc1cccc2nccnc12
inactive: outcome [2] | outcome [3] | outcome [4] | outcome [5] | Potency [6] | outcome [7] | outcome [9]

CCCOC(=O)C(C)O (stereo not given)
inactive: outcome [3] | outcome [4] | outcome [5] | Potency [6] | outcome [10] | outcome [8] | outcome [9]
